For some of these results: Results with a measured potency or affinity are listed apart.
Experiments:
Parameters in all cases: scale not given: direction of the effect not stated beside the values
[1] = target: Protein translocase subunit SecA (Escherichia coli (strain K12)) (UniProt P10408); test: Assay to Identify E. coli SecA ATPase Inhibitors; type: functional; details: 30 µM
[2] = target: T1, Ubiquitin-activating enzyme e1, putative (Leishmania donovani (strain BPK282A1)) (UniProt E9BSI1); test: Leishmania donovani Ubiquitin Activating Enzyme (LdE1); type: functional; details: 30 µM
T1 sequence (whole entry): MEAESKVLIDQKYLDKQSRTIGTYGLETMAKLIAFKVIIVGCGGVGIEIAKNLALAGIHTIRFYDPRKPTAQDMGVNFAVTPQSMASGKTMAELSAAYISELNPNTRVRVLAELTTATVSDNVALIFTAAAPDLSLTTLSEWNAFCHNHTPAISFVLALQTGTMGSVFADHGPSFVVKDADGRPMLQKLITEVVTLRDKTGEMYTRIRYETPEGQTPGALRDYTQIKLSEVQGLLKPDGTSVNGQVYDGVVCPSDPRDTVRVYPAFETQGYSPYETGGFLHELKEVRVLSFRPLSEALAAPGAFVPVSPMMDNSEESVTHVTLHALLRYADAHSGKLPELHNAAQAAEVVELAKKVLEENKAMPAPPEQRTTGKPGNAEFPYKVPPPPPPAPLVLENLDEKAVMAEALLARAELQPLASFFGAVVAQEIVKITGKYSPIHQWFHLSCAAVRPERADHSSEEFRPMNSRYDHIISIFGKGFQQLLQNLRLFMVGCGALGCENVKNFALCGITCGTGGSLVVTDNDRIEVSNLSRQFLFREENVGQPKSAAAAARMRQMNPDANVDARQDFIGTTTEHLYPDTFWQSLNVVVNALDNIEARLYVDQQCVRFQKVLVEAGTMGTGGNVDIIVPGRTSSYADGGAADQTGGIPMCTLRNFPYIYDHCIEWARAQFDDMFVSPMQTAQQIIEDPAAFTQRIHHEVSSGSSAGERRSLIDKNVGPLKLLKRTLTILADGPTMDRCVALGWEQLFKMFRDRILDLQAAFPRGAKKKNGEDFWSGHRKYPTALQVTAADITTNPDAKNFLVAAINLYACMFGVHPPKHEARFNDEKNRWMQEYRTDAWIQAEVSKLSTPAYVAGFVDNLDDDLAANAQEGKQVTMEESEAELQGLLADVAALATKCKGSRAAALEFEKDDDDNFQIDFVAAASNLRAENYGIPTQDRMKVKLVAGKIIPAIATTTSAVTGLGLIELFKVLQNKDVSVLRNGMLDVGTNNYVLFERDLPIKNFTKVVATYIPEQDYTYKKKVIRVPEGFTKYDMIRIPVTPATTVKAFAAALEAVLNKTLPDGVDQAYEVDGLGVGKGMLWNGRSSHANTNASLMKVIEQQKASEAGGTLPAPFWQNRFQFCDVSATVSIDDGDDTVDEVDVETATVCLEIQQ

[3] = target: AMP-activated protein kinase, AMPK (Homo sapiens) (UniProt P54646+O43741+P54619+Q9UGJ0+Q9Y478+Q13131+Q9UGI9); test: AMP-dependent Kinase enzyme assay. An in vitro enzyme assay that detects ADP turnover that is directly proportional to AMPK activity. This uses naive AMPK that is activated during the assay with MK-8722; type: functional; details: 30 µM
[4] = target: Sialic acid-binding Ig-like lectin 9 (Homo sapiens) (UniProt Q9Y336); test: Hs-Siglec9 ALPHAscreen SOP 20170721; details: 10 µM
Trypanosoma cruzi = test: Trypanosoma cruzi phosphomannomutase and mannose-1-phosphate guanylyltransferase assay; type: functional; details: 10 µM
[5] = target: T2, Arginase-2, mitochondrial (Homo sapiens) (UniProt P78540); test: in vitro enzyme assay to detect the production of urea directly proportional to the activity of Arginase II; type: functional; details: 33.3 µM; further: in the data most compounds retested in dose-response had high values
T2 sequence (whole entry): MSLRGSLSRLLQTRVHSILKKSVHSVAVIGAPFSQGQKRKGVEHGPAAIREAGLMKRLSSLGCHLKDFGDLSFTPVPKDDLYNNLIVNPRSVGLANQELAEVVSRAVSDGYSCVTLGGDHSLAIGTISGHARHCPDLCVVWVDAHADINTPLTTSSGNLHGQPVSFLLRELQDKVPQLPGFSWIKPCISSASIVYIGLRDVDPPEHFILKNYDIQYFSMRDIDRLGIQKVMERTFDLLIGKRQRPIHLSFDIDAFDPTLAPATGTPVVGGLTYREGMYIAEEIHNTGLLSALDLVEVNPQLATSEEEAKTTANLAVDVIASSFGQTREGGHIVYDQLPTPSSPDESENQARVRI

[6] = target: T3, Proteasome subunit beta (Trypanosoma cruzi) (UniProt O96673); test: Trypanosoma cruzi proteasome chymotrypsin-like activity (TcProtChymo) assay.; further: in the data most compounds retested in dose-response had high values; type: functional; details: 9.37 µM
T3 sequence (whole entry): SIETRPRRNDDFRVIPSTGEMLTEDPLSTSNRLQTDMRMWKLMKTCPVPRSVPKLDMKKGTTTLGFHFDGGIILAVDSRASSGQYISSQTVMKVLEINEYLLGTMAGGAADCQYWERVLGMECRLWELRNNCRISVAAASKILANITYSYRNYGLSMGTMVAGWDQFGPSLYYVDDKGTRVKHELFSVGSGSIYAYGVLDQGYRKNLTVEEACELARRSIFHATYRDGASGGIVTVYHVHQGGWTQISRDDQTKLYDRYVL

Homo sapiens = organism: Homo sapiens; test: To identify inhibition of the IFN signalling (Jak-Stat) pathway via expression of an eGFP reporter gene under the control of an IFN-stimulated response element (ISRE) containing MxA promoter.; type: functional; details: 30 µM
[7] = target: T4, Tyrosyl-tRNA synthetase, putative (Trypanosoma cruzi (strain CL Brener)) (UniProt Q4DSP6); test: Trypanosoma cruzi tyrosyl tRNA synthetase (TcYRS) _High Tyrosine SOP; type: functional; details: 30 µM; further: in the data most compounds retested in dose-response had high values
T4 sequence (whole entry): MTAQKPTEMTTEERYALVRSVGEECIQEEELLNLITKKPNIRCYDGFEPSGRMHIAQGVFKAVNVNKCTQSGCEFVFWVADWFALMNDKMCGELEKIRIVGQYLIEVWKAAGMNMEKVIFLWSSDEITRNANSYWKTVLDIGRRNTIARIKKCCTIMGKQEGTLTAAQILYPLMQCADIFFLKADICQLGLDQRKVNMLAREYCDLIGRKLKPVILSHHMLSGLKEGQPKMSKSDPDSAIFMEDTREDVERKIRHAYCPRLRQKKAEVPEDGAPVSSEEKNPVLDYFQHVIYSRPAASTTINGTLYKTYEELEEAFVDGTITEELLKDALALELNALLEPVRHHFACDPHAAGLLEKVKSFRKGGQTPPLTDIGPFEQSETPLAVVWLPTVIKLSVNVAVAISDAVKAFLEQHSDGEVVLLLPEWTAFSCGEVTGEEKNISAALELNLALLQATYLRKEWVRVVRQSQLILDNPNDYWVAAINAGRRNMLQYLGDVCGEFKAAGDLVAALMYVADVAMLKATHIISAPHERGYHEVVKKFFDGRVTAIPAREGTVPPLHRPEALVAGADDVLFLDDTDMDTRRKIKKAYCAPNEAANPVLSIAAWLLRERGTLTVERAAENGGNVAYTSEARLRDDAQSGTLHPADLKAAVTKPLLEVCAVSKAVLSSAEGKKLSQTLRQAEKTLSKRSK

[8] = target: T4, Tyrosyl-tRNA synthetase, putative (Trypanosoma cruzi (strain CL Brener)); test: Trypanosoma cruzi tyrosyl tRNA synthetase (TcYRS) SOP; type: functional; details: 30 µM
[9] = target: Chromo domain-containing protein 1 (Saccharomyces cerevisiae (strain ATCC 204508 / S288c) (Baker's yeast)) (UniProt P32657); test: ScCHD-1 Enzyme Inhibition Assay; type: functional; details: 30 µM; further: in the data most compounds retested in dose-response had high values
Chain of Chromo domain-containing protein 1 (Saccharomyces cerevisiae (strain ATCC 204508 / S288c) (Baker's yeast)) (P32657 whole entry, the tested form may be a part): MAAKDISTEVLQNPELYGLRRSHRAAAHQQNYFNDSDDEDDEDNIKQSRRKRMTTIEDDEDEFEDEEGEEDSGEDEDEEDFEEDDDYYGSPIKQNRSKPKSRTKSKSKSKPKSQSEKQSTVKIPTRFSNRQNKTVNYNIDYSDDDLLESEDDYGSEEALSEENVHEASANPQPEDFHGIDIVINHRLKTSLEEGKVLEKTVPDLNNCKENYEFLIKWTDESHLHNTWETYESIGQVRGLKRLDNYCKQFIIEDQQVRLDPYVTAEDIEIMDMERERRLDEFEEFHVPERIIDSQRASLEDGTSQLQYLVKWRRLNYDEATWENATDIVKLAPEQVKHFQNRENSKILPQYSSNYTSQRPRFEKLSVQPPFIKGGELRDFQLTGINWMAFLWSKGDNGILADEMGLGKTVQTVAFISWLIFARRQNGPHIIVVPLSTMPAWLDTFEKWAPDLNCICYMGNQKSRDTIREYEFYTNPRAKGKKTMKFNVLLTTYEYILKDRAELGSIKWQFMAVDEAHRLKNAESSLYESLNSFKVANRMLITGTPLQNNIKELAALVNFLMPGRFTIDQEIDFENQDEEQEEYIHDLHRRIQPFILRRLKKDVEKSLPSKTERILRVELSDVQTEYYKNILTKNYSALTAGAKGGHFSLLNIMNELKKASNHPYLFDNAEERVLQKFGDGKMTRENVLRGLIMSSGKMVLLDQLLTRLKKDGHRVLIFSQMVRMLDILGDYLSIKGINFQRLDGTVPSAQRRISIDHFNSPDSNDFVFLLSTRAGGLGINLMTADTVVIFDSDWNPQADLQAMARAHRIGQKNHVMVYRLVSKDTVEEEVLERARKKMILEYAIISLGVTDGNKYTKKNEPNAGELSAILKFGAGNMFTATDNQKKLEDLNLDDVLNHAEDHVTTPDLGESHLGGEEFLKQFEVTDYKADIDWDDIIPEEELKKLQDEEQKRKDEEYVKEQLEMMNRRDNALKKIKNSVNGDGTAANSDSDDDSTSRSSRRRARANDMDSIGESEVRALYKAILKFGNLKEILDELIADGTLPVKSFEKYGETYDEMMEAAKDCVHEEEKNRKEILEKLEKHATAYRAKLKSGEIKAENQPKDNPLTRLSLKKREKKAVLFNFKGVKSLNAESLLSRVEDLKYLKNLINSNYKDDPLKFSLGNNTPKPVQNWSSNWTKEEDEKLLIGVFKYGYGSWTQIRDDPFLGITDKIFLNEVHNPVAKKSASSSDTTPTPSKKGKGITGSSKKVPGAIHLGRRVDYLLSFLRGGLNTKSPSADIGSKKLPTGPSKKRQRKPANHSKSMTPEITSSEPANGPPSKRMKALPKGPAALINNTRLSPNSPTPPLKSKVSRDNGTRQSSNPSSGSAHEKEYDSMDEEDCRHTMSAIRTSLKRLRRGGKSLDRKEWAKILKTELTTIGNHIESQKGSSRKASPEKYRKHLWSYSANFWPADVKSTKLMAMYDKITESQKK

Chain of Protein translocase subunit SecA (Escherichia coli (strain K12)) (P10408 whole entry): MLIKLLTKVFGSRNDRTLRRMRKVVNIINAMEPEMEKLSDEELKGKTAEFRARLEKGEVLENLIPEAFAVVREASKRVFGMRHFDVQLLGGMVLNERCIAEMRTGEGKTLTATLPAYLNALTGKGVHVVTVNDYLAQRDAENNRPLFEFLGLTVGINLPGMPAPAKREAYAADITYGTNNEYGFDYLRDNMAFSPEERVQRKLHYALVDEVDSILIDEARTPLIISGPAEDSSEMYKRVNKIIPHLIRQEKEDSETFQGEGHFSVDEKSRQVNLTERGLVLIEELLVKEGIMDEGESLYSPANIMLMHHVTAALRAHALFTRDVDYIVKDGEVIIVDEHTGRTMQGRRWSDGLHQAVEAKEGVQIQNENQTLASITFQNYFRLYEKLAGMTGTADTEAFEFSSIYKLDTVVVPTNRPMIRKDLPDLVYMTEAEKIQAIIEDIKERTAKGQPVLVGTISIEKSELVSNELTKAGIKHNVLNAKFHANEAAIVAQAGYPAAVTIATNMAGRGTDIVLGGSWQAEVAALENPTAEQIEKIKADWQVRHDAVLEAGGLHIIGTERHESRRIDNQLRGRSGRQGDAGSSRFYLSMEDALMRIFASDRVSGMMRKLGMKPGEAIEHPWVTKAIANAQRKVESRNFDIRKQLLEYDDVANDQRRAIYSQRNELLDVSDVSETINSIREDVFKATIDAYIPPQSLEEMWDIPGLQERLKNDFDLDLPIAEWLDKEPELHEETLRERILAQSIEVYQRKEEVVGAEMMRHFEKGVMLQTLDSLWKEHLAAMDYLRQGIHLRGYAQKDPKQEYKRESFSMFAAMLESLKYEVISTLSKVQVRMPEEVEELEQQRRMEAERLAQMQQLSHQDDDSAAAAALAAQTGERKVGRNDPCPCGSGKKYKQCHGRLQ
Chain of Sialic acid-binding Ig-like lectin 9 (Homo sapiens) (Q9Y336 whole entry): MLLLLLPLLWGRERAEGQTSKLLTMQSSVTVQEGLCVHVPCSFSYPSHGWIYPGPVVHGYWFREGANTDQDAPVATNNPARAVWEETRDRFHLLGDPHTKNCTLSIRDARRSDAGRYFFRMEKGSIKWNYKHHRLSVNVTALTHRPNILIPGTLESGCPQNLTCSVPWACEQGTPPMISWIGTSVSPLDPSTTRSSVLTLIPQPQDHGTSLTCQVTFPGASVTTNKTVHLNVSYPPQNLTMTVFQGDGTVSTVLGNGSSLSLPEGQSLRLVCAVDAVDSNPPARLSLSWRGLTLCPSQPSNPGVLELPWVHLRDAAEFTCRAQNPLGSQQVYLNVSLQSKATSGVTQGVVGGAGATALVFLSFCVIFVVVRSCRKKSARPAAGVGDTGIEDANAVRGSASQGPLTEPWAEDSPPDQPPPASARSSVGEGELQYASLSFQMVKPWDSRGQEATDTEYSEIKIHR

Structure (SMILES)	Percent Effect [1] [%]	Percent Effect [2] [%]	Percent Effect [3] [%]	Percent Effect [4] [%]	Percent Effect (Trypanosoma cruzi) [%]	Percent Effect [5] [%]	Percent Effect [6] [%]	Percent Effect (Homo sapiens) [%]	Percent Effect [7] [%]	Percent Effect [8] [%]	Percent Effect [9] [%]
CCc1nc2n(n1)CC(NCc1ncc(-c3ccccc3)o1)CC2 (stereo unspecified)	-1.59	-2.63	0.215	5.65	1.21	1.8	4.65	-5.2	3.45	-23.5	-5.56
Cc1cc(=O)[nH]c(CCNC(=O)C(c2ccc(F)cc2)N(C)C)n1 (stereo unspecified)	6.03	11	-3.97	1.73	-5.75	-14	13.3	26.9	10.4	11.1	0.214
COc1ccccc1S(=O)(=O)Nc1ccc2c(C(=O)O)c[nH]c2c1	-5.95	-10.4	-64.6	10.9	8.05	-4.98	8.28	14.3	0	12.2	-7.94
CC(C)c1nc(C2CCCN2CC(=O)N2CCNC2=O)no1 (stereo unspecified)	-3.33	2.63	-0.208	-4.56	5.26	1.15	1.34	-5.94	-0.49	4.88	-10.2
CCN(CC(=O)NC)S(=O)(=O)N1CCCCCC1	-5.53	10.8	-3.76	4.7	-0.489	3.72	6.61	8.47	4.3	13.6	-2.62
Cc1nc(CN2C(=O)COC3(CCN(Cc4ccco4)CC3)C2C)cs1 (stereo unspecified)	-3.92	2.74	3.27	2.66	-3.37	-3.19	15.8	2.79	3.12	6.17	-2.61
COc1ccc(CN(Cc2cncn2C)CC2CCCO2)cc1OC (stereo unspecified)	-3.49	12.2	11.9	0.383	-2.37	3.94	9.52	-8.46	5.38	11.7	-15
COC(=O)c1cccc(NS(=O)(=O)c2cnc(NC(C)=O)s2)c1	1.56	6.67	-2.6	1.81	-6.09	-8.63	17.4	-6.95	3.17	0	-6.88
CC(NCc1ccccc1Br)c1ccc2[nH]c(=O)[nH]c2c1 (stereo unspecified)	-1.71	-18.9	-5.22	10.9	5.19	-0.401	-0.18	25.5	-0.493	6.17	-4.59
CCOCCC(=O)Nc1cccc(Oc2ccccn2)c1	-5.45	0	-0.587	2.14	0.487	2.37	0.288	-0.792	0	-5.2	6.72
CCc1nccn1C1CCCN(C(=O)c2ccc3[nH]cnc3c2)C1 (stereo unspecified)	-7.22	2.63	2.64	2.2	5.36	1.18	9.3	7.56	8.51	10.4	-0.611

— ChEMBL document CHEMBL3988442, “University of Dundee, Small-Polar-MMV Screening Library” (2021)
